# Source: ChEMBL document CHEMBL3433997, “St. Jude Leishmania screening dataset” (2016)
# How the values were obtained:
# Assay type in all cases: functional
# [1] = molecular target: Solute carrier family 2, facilitated glucose transporter member 1 (Homo sapiens) (UniProt P11166); experiment: ST_JUDE_LEISH: Cytotoxicity at 2uM final concentration against transgenic Leishmania Mexicana promastigotes LmGLUT1 that are glucose transport deficient and complemented with the human glucose transporter GLUT1. Activity is measured by DNA content using SYBR green in vitro
# [2] = molecular target: Hexose transporter 1 (Plasmodium falciparum) (UniProt O97467); experiment: ST_JUDE_LEISH: Cytotoxicity at 2uM final concentration against transgenic Leishmania Mexicana promastigotes LmPfHT that are glucose transport deficient and complemented with the Plasmodium falciparum hexose transporter. Activity is measured by DNA content using SYBR green in vitro
# [3] = molecular target: Glucose transporter (Leishmania mexicana) (UniProt O61059); experiment: ST_JUDE_LEISH: Cytotoxicity at 2uM final concentration against transgenic Leishmania Mexicana promastigotes LmGT2 that are glucose transport deficient and complemented with the L. Mexicana glucose transporter 2. Activity is measured by DNA content using SYBR green in vitro
# Solute carrier family 2, facilitated glucose transporter member 1 (Homo sapiens), sequence (P11166 whole entry): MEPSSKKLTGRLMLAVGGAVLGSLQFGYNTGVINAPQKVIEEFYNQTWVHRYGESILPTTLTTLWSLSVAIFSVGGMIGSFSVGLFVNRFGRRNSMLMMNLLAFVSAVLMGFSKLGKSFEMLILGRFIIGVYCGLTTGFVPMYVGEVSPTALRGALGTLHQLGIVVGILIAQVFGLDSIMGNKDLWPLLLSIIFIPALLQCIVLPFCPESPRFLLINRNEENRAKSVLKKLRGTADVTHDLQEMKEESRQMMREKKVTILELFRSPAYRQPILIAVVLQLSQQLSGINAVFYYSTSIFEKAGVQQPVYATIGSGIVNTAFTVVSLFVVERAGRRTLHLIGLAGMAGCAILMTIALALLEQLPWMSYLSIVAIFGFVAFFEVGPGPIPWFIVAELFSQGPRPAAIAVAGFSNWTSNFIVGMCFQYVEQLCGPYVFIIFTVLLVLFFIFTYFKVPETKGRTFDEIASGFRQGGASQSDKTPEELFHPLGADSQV
SMILES,inhibition [1] [%],inhibition [2] [%],inhibition [3] [%]
c1cc(CNCC2CCN(CC3CCCCC3)CC2)cc(-n2ccnc2)c1,-1.01,-0.61,0.1
CC(C)CN1CCN(CCNc2c3ccccc3nc3ccccc23)CC1,83,83.1,81.3
CN1CCC(C(=O)Nc2cccc(-c3ccc(-c4nc5ccccc5[nH]4)cc3)c2)CC1,-0.41,1.25,1.04
Cc1cccnc1CNc1nccc2c(C)c(C)[nH]c12,2.2,2.33,-0.37
COc1ccc2c(c1)c(C1CCN(CCCCNC(=O)c3ccc(-c4ccc(C(F)(F)F)cc4)cc3)CC1)cn2C(C)C,-0.71,1.93,0.76
CC(=O)Nc1ccc(OCCN(Cc2ccccc2C(F)(F)F)c2ccc(C#N)c(C(F)(F)F)c2)cc1,18.7,16,28.2
CC(C)CCNC(=O)[C@@H]1[C@H]2C(=O)N(C3CCCCC3)C(=O)[C@H]2[C@H]2C=C[C@@H]3C(c4ccc(C(C)(C)C)cc4)=NO[C@@H]3N21,13.3,11.4,7.33
O=C(c1ccc(F)c(F)c1)N1CCOC(CCN2CCC(c3ccccc3)CC2)(c2ccc(Cl)c(Cl)c2)C1 (centres undefined),4.15,2.12,3.63
NC[C@H](CC1CCCCC1)NC(=O)c1ccc(-c2ccnc3[nH]ccc23)s1,7.16,3.21,2.91
OCC1CCN(Cc2cccc(-c3ccc(-c4nc5cc(C(F)(F)F)ccc5[nH]4)cc3)c2)CC1,1.05,0.48,1.4
CC(=O)Nc1ccc(OCCCN(Cc2ccccc2OC(F)(F)F)c2ccc(C(F)(F)F)c(C#N)c2)c(Cl)c1,2.37,-1.13,1.86
Fc1ccc(COc2ccc(Nc3ncnc4ccc(I)cc34)cc2Cl)cc1,20.3,5.02,1.83
CCOc1ccc2c(=NN=Cc3ccccc3F)cc(C)[nH]c2c1,1.77,1.33,-0.43
O=C(Nc1ccc2c(c1)CCN(C1CCC1)CC2)c1ccc(-n2ccnc2)cn1,1.81,2.97,2.28
Fc1ccc2c(NN=Cc3ccc(Cl)cc3)ccnc2c1,10.8,10.9,6.76
CC1CN(Cc2csc(Nc3ccccc3)n2)CC(C)O1 (centres undefined),-0.51,0.99,3.5
CCCN(CCCCCCNCCc1ccc(Cl)cc1)CCc1ccc(O)c(O)c1,-4.9,-1.72,-4.57

SMILES,inhibition [1] [%],inhibition [2] [%],inhibition [3] [%]
O=C(Nc1cccc(C(F)(F)F)c1)c1ccc(S(=O)(=O)NCC2CCCN(CC3CCCCC3)C2)cc1 (centres undefined),1.23,0.41,-0.91
CN(c1ccc(NC(=O)Nc2cc(C(C)(C)C)on2)cc1)c1ccnc(NCCOC(=O)Nc2cc(C(C)(C)C)on2)n1,10.6,7.48,11.5
COc1cc2ncnc(NCCc3ccccc3Cl)c2cc1OC,-1.61,-0.48,-0.92
CC(C)N(Cc1cnc2nc(N)nc(N)c2n1)c1ccc(Cl)c(Cl)c1,1.77,1.12,1.16
COCCNCc1cccc(-c2ccccc2CN(C(=O)c2ccc3c(c2)OCO3)c2ccc(OC)cc2)c1,4.69,4.93,3.25
CCCc1cc(NC2CCN(C)CC2)nc(Nc2ccc(C)cc2)n1,5.35,3.28,2.46
CN(C)CCCOc1cc(NC(=O)Nc2ccc(-c3ccncc3)c3ccccc23)ccc1I,6.91,6.1,7.69
CN1CCN(c2ccc(-c3cccc(NC(=O)c4ccc5ccccc5c4)c3)nn2)CC1,14,10.9,7.19
Cn1nc(-c2ccc(CN[C@@H]3CCc4ccc(O)cc43)cc2)c2cnc(NC3CCCC3)nc21,0.66,-1.03,-0.55
COc1ccc(CN2CCC(CNCc3cccc(-c4ccccc4)c3)CC2)cc1,3.34,0.46,3.8
Cc1ccc(F)cc1S(=O)(=O)N1CCCCC(c2ccc(C(F)(F)F)cc2)=N1,7.48,5.61,8.34
Cc1cccc2nc(-c3cccc(-c4cccc(NC(=O)CN5CCN(C)CC5)c4)c3)[nH]c12,8.23,7.52,6.83
COc1cccc(C(=O)Nc2ccc(Nc3nc(C)cc(N(C)C)n3)cc2)c1,12.8,9.13,7.09
O=C(/C=C/c1ccc(Cl)c(Cl)c1)NCCCCCN1CCC(NS(=O)(=O)c2cc(Cl)cc(Cl)c2)CC1,3.59,3.03,3.19
Cc1cccc2nc(-c3cccc(-c4ccc(NC(=O)Nc5ccc(F)c(F)c5F)cc4)c3)[nH]c12,1.49,1.47,3.22
CS(=O)(=O)Cc1cccc(Nc2ncc(Cl)c(Nc3cccnc3C(N)=O)n2)c1,11.5,12.6,15.6
